CHX counter = counter-screen hit for Shiga toxin inhibitors, cycloheximide; max response, %; cell reporter, cycloheximide protein synthesis inhibition counterscreen; 300,000 tested, 12% active; in the data active means max response mostly above about 13%, no sharp cut-off; inactive means mostly below about 14%; further: read at 38.3 µM for the half of the compounds with a filed dose; 0% is about no effect
Shiga toxin inh = blocks Shiga toxin action in Vero cells; Vero cells, Shiga toxin protein synthesis inhibition reporter; inhibition, % at 38.7 µM; 290,000 tested, 9.2% active; in the data active means inhibition mostly above about 28%, no sharp cut-off; inactive means mostly below about 43%; further: 0% is about no effect
LmPK inhibitor = LmPK (Leishmania mexicana) enzyme inhibition. Q27686. purified LmPK, Kinase-Glo ATP luminescence, 1 h. Potency, µM (series often up to 57.5 µM), for the others: at the top dose activity change, negative = inhibition, actives largely listed as inhibitors. 290,000 tested, 0.37% active. AID 1721; further: potency means the concentration at half of the fitted maximal effect; on the % scale 0 is the no-effect control and ±100 the full control effect
Target sequence (Q27686 whole entry, looked up): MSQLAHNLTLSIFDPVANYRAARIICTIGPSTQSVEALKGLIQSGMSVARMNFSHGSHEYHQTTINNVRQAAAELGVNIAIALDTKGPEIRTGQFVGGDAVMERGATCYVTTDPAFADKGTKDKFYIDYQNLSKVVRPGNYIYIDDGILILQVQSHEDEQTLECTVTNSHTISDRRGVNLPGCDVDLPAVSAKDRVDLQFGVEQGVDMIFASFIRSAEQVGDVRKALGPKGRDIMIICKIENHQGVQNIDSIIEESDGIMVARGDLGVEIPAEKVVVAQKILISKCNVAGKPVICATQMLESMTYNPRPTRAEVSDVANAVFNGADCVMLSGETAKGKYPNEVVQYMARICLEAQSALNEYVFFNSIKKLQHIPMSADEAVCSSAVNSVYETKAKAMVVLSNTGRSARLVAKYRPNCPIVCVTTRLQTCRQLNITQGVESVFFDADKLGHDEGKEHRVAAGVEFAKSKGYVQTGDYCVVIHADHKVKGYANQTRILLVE
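Purified LmPK (0.1 nM) with 0.5 mM PEP and 0.1 mM ADP in imidazole buffer pH 7.2 with MgCl2/KCl, 1 h at room temperature. ATP formed was read by luciferase luminescence and normalized to no-enzyme and uninhibited controls.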
RE007 growth inh = less growth of the S. pombe RE007 Vpr strain | S. pombe RE007 Vpr strain, BacTiter-Glo ATP luminescence, 24 h | Potency, µM (highest dose often 92.2 µM), for the others: at the highest dose activity change, negative = less growth, actives largely listed as inhibitors | 360,000 tested, 0.21% active; active means well fitted falling curve with a large enough effect; inconclusive means small, poorly fitted or top-dose-only effect; inactive means no such curve, though single readings can be large or run the other way; further: potency means the concentration at half of the fitted maximal effect; on the % scale 0 is the no-effect control and ±100 the full control effect; nearly all actives have a fitted effect of over 50% in size
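Fission yeast RE007 carrying one integrated HIV-1 vpr copy, seeded at OD 0.01 in PMG+AL medium with 23 nL pinned compound. Grown 24 h at 30 degrees; viability read by BacTiter-Glo luminescence after 5 min.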
TbPYK inhibitor = inhibitors of Trypanosoma brucei pyruvate kinase; Q57TT1; TbPYK enzyme, Kinase-Glo Plus ATP luminescence, 45 min; Potency, µM (series often up to 76.8 µM), without a hit: at the top dose activity, negative = inhibition, most hits filed as inhibitors; 410,000 tested, 0.12% active; AID 624173; further: potency means the concentration at half of the fitted maximal effect; on the % scale 0 is the no-effect control and ±100 the full control effect; nearly all actives have a fitted effect of over 50% in size
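ADP (130 uM final) triggers the TbPYK reaction after compound addition; incubation is 45 min at room temperature. Kinase-Glo Plus is then added and luminescence imaged. Normalized data are fitted to concentration-effect curves.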
FBPA Giardia inh = Giardia lamblia aldolase inhibition; purified Giardia FBPA; Potency, µM (doses to about 59.6 µM), for the others: at the highest dose activity, negative = inhibition, actives largely listed as inhibitors; 290,000 tested, 0.71% active; AID 2451; further: potency means the concentration at half of the fitted maximal effect; on the % scale 0 is the no-effect control and ±100 the full control effect; nearly all actives have a fitted effect of over 55% in size
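40 nM FBPA preincubated 10 min at RT with compound (up to 57.5 uM final), then substrate plus GAPDH/TPI/NAD/arsenate coupling and diaphorase/resazurin added. Fluorescence read after 20 min at RT, 525/598 nm.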
* = called active by the depositor; ? = inconclusive; · = no result shown; + = active, no number; [ ] = another dose, or the depositor's remark. This is one part of a sample in which hits are shown more often than they occur. Unless noted, the call rests on the fitted dose curve; in most records, active means well fitted curve in the direction sought with a large enough effect; inconclusive means small, poorly fitted or top-dose-only effect, or another doubt; inactive means no such curve, though single readings can be large; an effect the other way counts as inactive or inconclusive.

SMILES	CHX counter	Shiga toxin inh	LmPK inhibitor	RE007 growth inh	TbPYK inhibitor	FBPA Giardia inh
O=C(C1CC(c2ccc(F)cc2)=NO1)N1CCc2ccccc2C1 (stereo unspecified)	21.2	32.9	2.1%	-4.1%	-0.5%	3.3%
CC1CCCN(c2ncnc3c2nc2n3CCCCC2)C1 (stereo unspecified)	·	·	·	·	-1.7%	·
CC(C)NC[C@@H](O)c1ccc(O)c(O)c1	-0.3	-6.5	-0.5%	1.2%[18.4 µM]	-7.3%	7.06µM*
COc1ccc(NC(=O)Cn2c(=O)nc(-c3ccccc3)c3ccccc32)cc1OC	·	·	·	·	-4.1%	·
O=C(O)c1cnc(-c2ccccc2)nc1C(F)(F)F	-2.3	-18.4	2.8%	1.2%	-5.0%	15.0%
O=C(Nc1ccccn1)c1ccc([N+](=O)[O-])o1	32.8*	65.3*	-14.9%	?	-4.6%	-8.1%
O=C(CN1C(=O)CC(c2ccccc2)=Nc2ccccc21)Nc1ccc(Br)cc1	·	·	·	·	1.9%	·
Cc1ccc(NC(=O)Nc2ccon2)cc1Cl	28.1*	50.2*	-0.5%	7.6%	0.5%	5.1%
O=C(N/N=C1\CCCc2ccccc21)c1cccc([N+](=O)[O-])c1	10.4	33.0	11.0%	-1.6%	-2.6%	-1.7%
CCOC(=O)c1cnc2c(C)cccc2c1NCc1ccco1	24.2*	37.0*	5.2%	0.8%	-0.5%	-11.0%
CC(C)c1ccc(NC(=O)C2CCC(CNC(=O)[C@@H]3Cc4ccccc4CN3)CC2)cc1 (stereo partly specified)	15.1*	16.6	-0.3%	19.9%	-4.6%	-28.5%
COc1cccc(C(=O)Nc2ccc(NC(=O)C3CC3)cn2)c1	29.2*	69.7*	?	3.9%	-19.0%	-0.6%
O=c1/c(=C/c2ccc([N+](=O)[O-])cc2)sc2n1CCCN=2	35.4*	45.7*	-8.4%	-28.1%	-12.4%	-7.7%
COc1ccc(-c2nnc(SC(C)C(=O)Nc3ccc4c(c3)OCCO4)o2)cc1 (stereo unspecified)	35.0*	+	-2.8%	-9.2%	-3.7%	-6.3%
CC(C)Sc1ncnc2c1oc1ccccc12	31.8*	85.3*	4.5%	-12.7%	4.0%	9.5%
Cc1cc(C(=O)COC(=O)C(C)NC(N)=O)c(C)n1Cc1ccco1 (stereo unspecified)	34.9*	93.6*	-3.1%	4.6%	4.9%	-3.3%
CNc1nc(SCc2ccccc2Cl)nc2c1CCCC2	10.3	12.4	3.6%	?	1.6%	11.1%
COc1cccc(CN2CCNC(=O)C2CC(=O)NCCCN2CCCC2=O)c1 (stereo unspecified)	-2.2	-1.1	-3.4%	-8.2%	-3.7%	·
Cc1ccc(S(=O)(=O)Nc2nc3ccccc3nc2NCc2ccco2)cc1	59.2*	73.9*	3.0%	-1.9%	-5.2%	-16.0%
O=C(CSc1oc(-c2ccccc2)nc1S(=O)(=O)c1ccc(Br)cc1)c1ccccc1	·	·	·	·	-18.5%	·
COc1ccc(CNC(=O)c2cc(-c3cccs3)nc3ccccc23)c(OC)c1	·	·	·	·	3.3%	·
Cc1cc(N2CCCCC2)nc2ccc(NC(=O)c3ccc(Br)o3)cc12	8.4	21.8	0.6%	-18.3%	6.5%	-11.8%
C[C@@H](CO)NC(=O)c1ccc2c3n(nc2c1)-c1ccccc1CO3	17.1*	7.6	14.1µM*	-17.0%	?	0.4%
Cc1ccc(NC(=O)CNc2ccc(OC(C)C)cc2)cc1	16.3*	9.9	-5.6%	-8.3%	-0.5%	-14.3%
COCCOC1CCN(C(=O)C2CCC(=O)N(CCc3cccc(F)c3)C2)CC1 (stereo unspecified)	4.2	-4.4	-0.5%	6.2%	-6.1%	2.0%
SMILES	CHX counter	Shiga toxin inh	LmPK inhibitor	RE007 growth inh	TbPYK inhibitor	FBPA Giardia inh
C/C(=N\NC(=O)CC(C)C)c1ccc(N2CCCCC2)cc1	26.1*	71.5*	7.2%	2.3%	-13.4%	4.5%
Nc1[nH]c(C(=O)c2ccccc2)c(-c2ccncc2)c1C(=O)NCCc1c[nH]c2ccccc12	·	·	·	0.1%	-0.7%	·
CC(=O)c1cccc(NC(=O)C2CCCC2)c1	1.5	-18.3	1.2%	17.4%	0.5%	0.2%
O=C(CCCCn1c(=O)c2ccccc2n(Cc2cccc(F)c2)c1=O)NCCc1ccccc1	·	·	·	·	1.3%	·
CCOCCCn1c(SCc2ccccc2)nnc1-c1ccncc1	-4.5	3.0	1.1%	6.0%	-11.0%	6.0%
Cn1nnc2cc(C(=O)Nc3ccccc3F)ccc21	31.4*	54.7*	-0.2%	1.7%	-6.2%	3.9%
CC1CCc2c(sc3nc(CSc4n[nH]c(N)n4)[nH]c(=O)c23)C1 (stereo unspecified)	13.1	37.2*	-4.5%	4.2%	-18.0%	7.7%
CCOC(=O)Cc1csc(NC(=O)c2cc(=O)c3ccccc3o2)n1	12.3	31.2	-5.4%	-13.5%	-1.1%	-24.0%
N/C(Cc1ccc(Cl)cc1Cl)=N\OC(=O)c1ccccc1	19.5*	31.5*	3.3%	?	-2.3%	0.3%
COCCCNC(=O)CN(c1ccc(F)cc1)S(=O)(=O)c1ccc2c(c1)OCCO2	1.2	-3.2	-9.1%	8.5%	-2.7%	0.0%
CCOC(=O)C1(Cc2ccccc2C)CCCN(Cc2cc(OC)c(O)c(OC)c2)C1 (stereo unspecified)	12.7*	38.1*	4.0%	-0.1%	-2.2%	?
O=C(c1ccc2c(c1)N(Cc1ccccc1F)C(=O)c1ccccc1S2=O)N1CCOCC1 (stereo unspecified)	·	·	·	·	-7.6%	·
COc1ccccc1NC(=O)c1ccc(NC(=O)COC(=O)C(C)C)cc1	8.6	-2.1	-2.5%	-9.9%	-1.0%	-0.6%
CCCNC(=O)C1(C)CCCN(Cc2ccc(C(=O)OCC)o2)C1 (stereo unspecified)	·	·	·	-19.4%[18.4 µM]	-5.9%	·
Cn1c(NCCCCO)nc2c1c(=O)n(Cc1ccc(Cl)cc1)c(=O)n2C	·	·	·	·	2.7%	·
CCOC(=O)C1=C(CSc2nc(-c3ccccc3)ccc2C#N)OC(N)=C(C#N)C1c1ccc(OC)cc1 (stereo unspecified)	62.8*	62.8	0.5%	-8.8%	-20.9%	-16.5%
CC(=O)Nc1cc(C)nn1-c1nc2ccccc2s1	33.1*	52.2*	5.4%	-20.9%	-16.7%	1.8%
Cc1cccc(NCc2cccc3ccccc23)n1	41.1*	54.4	-0.4%	-16.0%	3.3%	-0.5%
O=C(NNC(=O)c1ccccc1OCc1ccc(F)cc1)c1ccccc1O	14.7*	26.8	-7.1%	-17.4%	1.0%	·
O=C(/C=C/c1ccccc1)NC1CC2CCC1C2 (stereo unspecified)	44.8*	106.1*	-1.6%	-6.7%	-2.1%	-7.1%
Cc1cc(OCC(=O)OCC(=O)NCc2ccco2)ccc1Cl	·	·	·	-0.8%	1.3%	·
Cc1cc(C)n(-c2nc3ccccc3nc2N2CCN(c3cccc(C(F)(F)F)c3)CC2)n1	·	·	·	·	1.9%	·
Nc1ccccc1-c1ccc([N+](=O)[O-])cc1	·	·	·	14.7%	-0.7%	·
Cn1cnc2cc(NCc3ccccc3O)ccc21	61.1*	113.7*	-2.4%	2.7%	-1.8%	-5.1%
Clc1cccc(Cl)c1CSc1nnc2ccccn12	0.7	22.4	-0.3%	0.5%	-16.2%	1.0%
COc1ccccc1Nc1nc2ccccc2[nH]1	28.6*	90.9*	-13.4%	-18.7%	-10.6%	?

Screens (PubChem BioAssay)
